PubChem BioAssay (EPA / NIEHS)
Several values for one entry are separate records, joined by “and”; a condition that tells them apart may be missing. Identical values can stand only once. Some compounds were tested as several samples or in several runs, with calls that do not always agree. Activity calls are given as the source filed them. Rule for the calls: active = hit-call score of the fitted dose curve at least 0.9, where 1 is the maximum; inactive = score below 0.9.

Assay: ATG_DR4_LXR_CIS: Attagene CIS-FACTORIAL HepG2 Assay for human Liver X Receptor (LXR), DR4 submotif (AID 2282929)
Details: HepG2 Attagene DR4 cis-reporter, mRNA transcription; actives raise or lower the signal
Method: ATG_CIS is a cell-based, multiplexed-readout assay that uses HepG2, a human liver cell line, with measurements taken at 24 hours after chemical dosing in a 24-well plate.ATG_DR4_LXR_CIS is one of 52 assay component(s) measured or calculated from the ATG_CIS assay. It is designed to make measurements of mRNA induction, a form of inducible reporter, as detected with fluorescence intensity signals by Reverse transcription polymerase chain reaction (RT-PCR) and Capillary electrophoresis technology.Data from the assay component ATG_DR4_LXR_CIS was analyzed into 1 assay endpoint. This assay endpoint, ATG_DR4_LXR_CIS, was analyzed with bidirectional fitting relative to DMSO as the negative control and baseline of activity. Using a type of inducible reporter, measures of mRNA for gain or loss-of-signal activity can be used to understand the reporter gene at the transcription factor-level as they relate to the gene NR1H2 and NR1H3. Furthermore, this assay endpoint can be referred to as a primary readout, because this assay has produced multiple assay endpoints where this one serves a reporter gene function. To generalize the intended target to other relatable targets, this assay endpoint is annotated to the nuclear receptor intended target family, where the subfamily is non-steroidal.
Human liver HepG2 cells are transiently transfected with multiple reporter transcription units (MRTUs) in 6-well plates using FuGene 6 reagent (Roche; 3 ml FuGene/1 mg DNA). The MRTU constructs are regulated by a cis-regulating element (promoter). […] A major difference between the CIS and TRANS system is that in CIS activities of endogenous TFs are measured, whereas the TRANS assay evaluates changes in activities of exogenous, chimeric NR-Gal4 proteins. […] At the end of 24 hour incubation, total RNA was isolated using TriZol reagent (Invitrogen). The isolated RNA is then reverse-transcribed using oligo(dT) primer and Mo-MLV reverse transcriptase (Invitrogen) with DNAse I (Ambion) treatment for 30 min. The one-tenth of the produced cDNA was amplified by PCR using Taq DNA polymerase (Invitrogen) and two reporter sequence-specific primers. The PCR products were fluorescently labeled by primer extension with 6-arboxyfluorescein (6-FAM) 5'-labeled reporter sequence-specific primer (2 min at 95 C, 20 s at 68 C and 10 min at 72 C) and these products were digested with 5U of HpaI (New England Biolabs) for 2h at 37 C. The fragments were purified using Qiaquick PCR columns (Qiagen), analyzed on an ABI 3130xL genetic analyzer (Applied Biosystems) with peak positions identified by using a set of X-rhodamine (ROX)-labeled MapMarker1000 molecular weight standards (BioVentures). The raw capillary electrophoresis data was processed using Attagraph software (Attagene).

outcome, inactive:
O=C(O)c1ccccc1-n1cc(C(=O)O)c(=O)c2cc(Nc3c(F)cc(F)cc3Cl)c(Cl)cc21
Cc1cn([C@H]2C[C@H](N=[N+]=[N-])[C@@H](CO)O2)c(=O)[nH]c1=O
CC(C)(O)c1ccc(CNC(=O)c2cccnc2Oc2ccc3nonc3c2)cc1
c1ccc(C[n+]2cccc3ccccc32)cc1
CCCCCc1ccc(N)cc1
CC1=CC(=O)/C(=C(/C)O)C(=O)O1
CCCCOC(=O)CC(CC(=O)OCCCC)(OC(C)=O)C(=O)OCCCC
O=c1c(-c2ccc(O)cc2)coc2cc(O)cc(O)c12
O=C(O)Cc1cc(I)c(Oc2ccc(O)c(I)c2)c(I)c1
CCOC(=O)O[C@H](C)OC(=O)c1ccc2c(c1)cc(C(=O)NC1CCN(C(C)C)CC1)n2Cc1cc(-c2ccc(Cl)s2)on1
O=C(OCCCCCCOC(=O)c1ccccc1)c1ccccc1
Oc1ccccc1
O=C=NCCCCCCN=C=O
CN(C)C(=O)C1(N2CCCCC2)CCN(CC[C@@]2(c3ccc(Cl)c(Cl)c3)CN(C(=O)c3ccccc3)CCO2)CC1
Cc1oc2c(NC(=O)c3c(Cl)cccc3Cl)cccc2c1C(C)(C)O
CC[C@H](NC(=O)c1cc(F)ccc1NS(=O)(=O)c1cccc2cccnc12)c1ccccc1
CCCCCCCCOC(=O)c1cc(O)c(O)c(O)c1
CC[C@@H]1C[C@H](N(Cc2cc(C(F)(F)F)cc(C(F)(F)F)c2)C(C)=O)c2cc(C(F)(F)F)ccc2N1C(=O)OC(C)C
CCCCOC(=O)c1ccc(O)cc1
Cc1ccc(C(C)C)cc1
Cc1cc2c(cc1C(F)(F)F)N(C(=O)Nc1ccc(Oc3cccnc3C)nc1)CC2
O=c1[nH]sc2ccccc12
CCCOC(=O)c1cc(O)c(O)c(O)c1
O=C1CCC(C2CCCCC2)CC1
Cc1ccc2oc(CN(Cc3ccccc3)C(=O)Nc3c(F)cc(F)cc3F)c(-c3ccc(Cl)cc3)c2c1
OCCO
CCO[Si](CCCNC(N)=O)(OCC)OCC
CCCCCCCCOc1ccc(C(=O)c2ccccc2)c(O)c1
CCCC(=O)OCCC(C)C
CC/C(=C(/CC)c1ccc(O)cc1)c1ccc(O)cc1

AC50, active:
CCCCOC(=O)CC(CC(=O)OCCCC)(OC(C)=O)C(=O)OCCCC 23.4 µM
CC(C)(C)c1cc(/C=C2\SC(N)=NC2=O)cc(C(C)(C)C)c1O 6.65 µM
CC(=O)N1CCN(c2ccc(OC[C@H]3CO[C@](Cn4ccnc4)(c4ccc(Cl)cc4Cl)O3)cc2)CC1 43.9 µM
O=c1c(-c2ccc(O)cc2)coc2cc(O)cc(O)c12 7.13 µM and 4.78 µM
O=C1c2ccccc2C(=O)N1CCc1noc(-c2ccc(CN3CCCCCC3)s2)n1 84.5 µM
COc1cc(C(=O)NC2CCN(C)CC2)ccc1Nc1ncc2c(n1)N(C1CCCC1)CC(F)(F)C(=O)N2C 5.99 µM
CCCCOC(=O)c1ccc(O)cc1 169 µM
CC(C)(c1cc(Br)c(O)c(Br)c1)c1cc(Br)c(O)c(Br)c1 12.5 µM and 13.9 µM
Clc1cc(Cl)c2c(c1)N=C1CCCCCN1C2 78.1 µM
O=C1CCC(C2CCCCC2)CC1 164 µM and 171 µM and 160 µM
CC/C(=C(/CC)c1ccc(O)cc1)c1ccc(O)cc1 7.89 µM [middle of 4 runs]
